Measured values as given in PubChem BioAssay.
Several values for one entry are separate records, joined by “and”; a condition that tells them apart may be missing. Equal entries are not always repeated. Records with an inconclusive call do not appear. For part of these data: Entries with a potency or affinity are not part of this list. Activity calls are given as the source filed them.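 The calls were made as follows, unless noted: active = thallium flux through the channel raised or lowered by more than 3 SD from vehicle-only wells, actives on both sides; inactive = the rest.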

How the values were obtained:
[1] = compounds altering viability of human ES cells (AID 493140; call rule not given here;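 also: cells exposed to compounds for four days before counting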); conditions: human embryonic stem cell survival screen; stronger effect = higher value
[2] = P. berghei load reduction in hepatocytes – cell-based, HepG2, luciferase luminescence, HepG2 viability, primary screen (AID 624349; in the data active = parasite load remaining mostly below about 12%, no sharp cut-off; inactive = mostly above about 10%;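 also: 100% = mean of DMSO negative control wells on the same plate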); conditions: P. berghei liver stage in HepG2, luciferase luminescence, concentration not given here; parasite load remaining: stronger effect = lower value; viability: measured here: HepG2 viability without parasites
[3] = signal quenchers or enhancers, Cy5 substrate/SSB – biochemical, NIH Clinical Collection, E. coli SSB, artefact control for HCV NS3 helicase inhibitor project (AID 743268; call rule not given here); conditions: Cy5-oligo bound E. coli SSB, fluorescence interference
[4] = system: Hepatitis C virus NS3 helicase; assay: blockers of NS3h binding to DNA – biochemical, fluorescence polarization, NIH Clinical Collection, primary screen (AID 743270; call rule not given here); conditions: NS3 helicase binding to Cy5-dT15 DNA, stronger effect = higher value, concentration not given here
[5] = biological target: Single-stranded DNA-binding protein (Escherichia coli (strain K12)) (UniProt P0AGE0); assay: SSB-ssDNA binding inhibitors – biochemical, fluorescence polarization, NIH Clinical Collection, counter-screen for HCV NS3 helicase inhibitor project (AID 743271; in the data active = inhibition above about 28%); conditions: E. coli SSB-DNA binding, stronger effect = higher value, concentration not given here
[6] = compounds distorting NS3 helicase fluorescence signal – biochemical, NIH Clinical Collection, artefact control for HCV NS3 helicase inhibitor project (AID 743272; call rule not given here;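 also: HCV NS3 helicase with a Cy5 labelled single stranded DNA probe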); conditions: fluorescence interference counterscreen, HCV NS3 helicase assay; stronger effect = lower value
[7] = system: Neuropilin-2 / VEGF-C interaction (human); assay: small molecules blocking Neuropilin-2/VEGF-C interaction – biochemical, microplate binding format, z-score (AID 743281; call rule not given here); conditions: microplate NRP2/VEGF-C binding assay; stronger effect = lower value
[8] = Wnt pathway potentiators raising nuclear beta-catenin – imaging, WNT3A-conditioned medium, mouse C2C12, NPC library, primary screen (AID 1117326; in the data active = nuclear beta-catenin stimulation mostly above about 4.2%, no sharp cut-off; inactive = mostly below about 10%); conditions: stronger effect = higher value
[9] = stimulators of insulin release from INS-1E, primary screen, cell-based, 5 mM glucose, NPC library (AID 1117329;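 active = compound raises insulin release from rat beta cells at 5 mM glucose, no numeric limit stated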); conditions: rat INS-1E insulin secretion, at 10 µM, stronger effect = higher value
[10] = growth inhibition of GSK3B-pretreated HCT116 cells – cell-based, CellTiter-Glo, 0.2 to 20 µM (AID 1117336;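 active = compounds lowering colon cancer cell viability after pretreatment blocking the GSK3B kinase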); conditions: HCT116 viability after GSK3B inhibitor, at 20 µM, stronger effect = higher value
[11] = inhibition of endothelial tube formation, primary screen, imaging, VEGF stimulated, CD31 staining, tube area, NPC library (AID 1117340;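 active = compound that reduces growth-factor-driven endothelial tube area in a mixed cell culture, no cutoff stated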); conditions: VEGF-stimulated ADSC/ECFC co-culture, at 10 µM, stronger effect = higher value
[12] = GLP1 release stimulators, primary, NCI-H716, NPC library (AID 1117341;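 active = compound raises GLP1 secretion from the human gut endocrine cells, with no numeric limit stated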); conditions: NCI-H716 cells, at 10 µM, stronger effect = higher value
[13] = HCT116 colon cancer cell growth inhibition, primary screen, CellTiter-Glo luminescence, NPC library (AID 1117342;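 active = compounds that lower survival of HCT116 colon cancer cells in the luminescence readout, no numeric limit stated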); conditions: at 20 µM (top of the series)
[14] = reduced SW480 viability measured with CellTiter-Glo, NPC library, primary (AID 1117343;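 active = compounds that lower viability of the colon cancer cells in the luminescence readout, with no numeric limit stated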); conditions: CellTiter-Glo luminescence; at 20 µM (top of the series)
[15] = NPC library primary testing for decreased DLD-1 cell viability via CellTiter-Glo (AID 1117346;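 active = compounds that lower survival of DLD-1 colon cancer cells in the luminescence readout, no cutoff given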); conditions: DLD-1 viability, CellTiter-Glo luminescence; at 20 µM (top of the series)
[16] = modulation of C. elegans fzo-1 (AID 1259413; call rule not given here;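 also: fzo-1 mutant C. elegans worms in liquid wells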); conditions: C. elegans fzo-1 modulator screen, mean read-out; stronger effect = higher value
[17] = viability loss with induced miR-34 in A549 – imaging, A549 dox-inducible miR-34, nuclei and caspase counts, primary screen (AID 1347080;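 active = compounds whose cell count with miR-34 switched on is under 0.7 times the count with it off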); conditions: A549 miR-34 inducible, Hoechst nuclei count, 48 h
[18] = MELAS cybrid and Rieske KO viability enhancers – cell-based, MELAS cybrids, Rieske KO mouse fibroblasts, CellTiter-Glo, primary screen (AID 1508586;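 active = mean z-score across replicates of 1.96 or higher in either the MELAS or the Rieske mutant cell line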;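 also: z relative to plate mean and SD of compound and empty wells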); conditions: low glucose
[19] = biological target: NAD(+) hydrolase SARM1 (Homo sapiens) (UniProt Q6SZW1); assay: blocking NAD cleavage by SARM1 SAM-TIR – cell lysate, NAD-Glo luminescence (AID 1508614;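 active = compound whose remaining NAD level is above about 45 nM, limit read from the data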;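 also: higher remaining NAD means stronger inhibition of SARM1 NADase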); conditions: SAM-TIR HEK293T lysate NADase, at 1 µM, stronger effect = higher value
[20] = galactose survival enhancers in mitochondrial complex I cybrids – cell-based, galactose medium, ATP luminescence, primary screen (AID 1645843;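 active = z-score of at least 1.8 in each of two replicates, scored against plate mean and spread of sample wells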;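 also: positive z means more ATP and so rescue of galactose-driven cybrid death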); conditions: complex I mutant cybrid cells, 72 h, stronger effect = higher value
[21] = system: F380Y; assay: BK channel mutant inhibitors and activators – cell-based, U2OS BacMam, thallium flux, beta subunits, selectivity assay, profiling panel (AID 1259406); conditions: U2OS BacMam BK variants, at 30 µM;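 also: initial slope of Thallos dye fluorescence rise after thallium is added; log ratio against the mean of 0.3% DMSO vehicle wells on the same plate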
[22] = system: F380Y/beta1; assay: as above; conditions: U2OS BacMam BK variants, at 30 µM
[23] = system: F380Y/beta2Delta; assay: as above; conditions: U2OS BacMam BK variants, at 30 µM
[24] = system: F380Y/beta4; assay: as above; conditions: U2OS BacMam BK variants, at 30 µM
[25] = biological target: Calcium-activated potassium channel subunit alpha-1 (Homo sapiens) + Leucine-rich repeat-containing protein 26 (Homo sapiens) (UniProt Q12791+Q2I0M4); assay: as above; conditions: U2OS BacMam BK variants, F380Y/Slo1WT/gamma1, at 30 µM
[26] = system: R275C; assay: as above; conditions: U2OS BacMam BK variants, at 30 µM
[27] = system: R275C/beta1; assay: as above; conditions: U2OS BacMam BK variants, at 30 µM
[28] = system: R275C/beta2Delta; assay: as above; conditions: U2OS BacMam BK variants, at 30 µM
[29] = system: R275C/beta4; assay: as above; conditions: U2OS BacMam BK variants, at 30 µM
[30] = system: R275C/Slo1WT/beta2; assay: as above; conditions: U2OS BacMam BK variants, at 30 µM
[31] = biological target: ATP-dependent translocase ABCB1 (Homo sapiens) (UniProt P08183); assay: P-glycoprotein substrate transport blockade – cell-based (AID 377; in the data active = fluorescence slope change above about 50%); conditions: MDR1-expressing cells, fluorescent substrate accumulation slope; stronger effect = higher value; concentration not given here
[32] = blockers of polyQ-driven CASP3 activation – cell-based (AID 1583); conditions: polyglutamine-induced caspase-3 activation, cell assay; stronger effect = higher value;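 tested at 10 µM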
[33] = yeast 75Q aggregation reduction – 75Q-TubU reporter (AID 1593); conditions: Yeast 75Q polyglutamine aggregation reporter
[34] = restoration of touch response, mutant HTT neurons – whole organism, C. elegans mechanosensory neurons, N-terminal huntingtin (AID 1599); conditions: C. elegans polyQ-huntingtin mechanosensory neurons, stronger effect = higher value
[35] = blockers of cytochrome c efflux from mitochondria – biochemical, purified mitochondria (AID 1603); conditions: stronger effect = lower value;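 also: mouse liver mitochondria challenged with calcium chloride; signal normalized to the plate average as 100%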
[36] = polyglutamine aggregate formation blockers (AID 1604); conditions: polyglutamine-induced protein aggregation inhibition assay; stronger effect = higher value; tested at 2.5 µM
[37] = glutamate transport activators, MN-1 cells, MN-1 cell line (AID 1612); conditions: MN-1 motor neuron cells, stronger effect = higher value;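 also: tested at 1 µM final; 0% = mean of DMSO vehicle wells on each plate; positive means more glutamate uptake than control and negative means less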
[38] = GFP-Q80 aggregate reduction, neuronal-like cells, cell-based, NGF-treated PC12, GFPQ80 (AID 1614); conditions: PC12 NGF-treated GFP-polyQ80 inclusion reduction;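 also: lower means fewer inclusions and 0 means no inclusions at all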
[39] = 75Q-TubH aggregate inhibition, S. cerevisiae, yeast (AID 1616); conditions: S. cerevisiae 75Q-TubH polyglutamine aggregation suppression; stronger effect = higher value
[40] = compounds altering circadian rhythm period length – cell-based, LOPAC library, luminescence reporter (AID 2774; call rule not given here;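 also: values are relative to mean of DMSO wells on each plate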); conditions: circadian reporter cells, at 7 µM, actives lie on both sides
[41] = system: Hepatitis C virus NS3 helicase; assay: blockers of NS3h binding to ssDNA – biochemical, fluorescence polarization, LOPAC1280 library, primary screen (AID 687035; in the data active = inhibition above about 37%); conditions: Purified HCV NS3 helicase, Cy5-dT15 ssDNA binding fluorescence polarization; stronger effect = higher value; concentration not given here
[42] = compounds altering Cy5-DNA-NS3h complex signal – biochemical, LOPAC1280, artefact control for HCV NS3 helicase inhibitor project (AID 687037; call rule not given here); conditions: Cy5-DNA-NS3h complex fluorescence interference counterscreen
[43] = biological target: 6-phosphogluconate dehydrogenase, decarboxylating (Homo sapiens) (UniProt P52209); assay: inhibition of human phosphogluconate dehydrogenase – biochemical, recombinant enzyme, NADPH absorbance, primary screen (AID 1159550;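 active = at least 20% inhibition of 6-phosphogluconate dehydrogenase activity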); conditions: recombinant 6PGD, NADPH absorbance 341 nm; at 10 µM; stronger effect = higher value
[44] = EMT-state selective cytotoxicity in co-culture – imaging, PC-3E GFP, TEM4-18 mCherry, primary screen (AID 1345086;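 active = compounds killing one labelled cell type while sparing the other, by normalised counts and ratio limits, not self-fluorescent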;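 also: cells exposed to compound for 72 h before imaging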;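 as to red/green cell ratio (normalised): normalised mesenchymal count divided by normalised epithelial count so high means epithelial killing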); conditions: PC-3E GFP / TEM4-18 mCherry co-culture, imaging cell counts, at 1 µM
[45] = viability loss in pontine glioma line – cell-based, SU-DIPG-XIII, MIPE4.0, CellTiter-Glo, qHTS, dose response (AID 1347061; cut-off not given, nearly all actives have AC50 up to about 37 µM;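 also: cells exposed to compound for 48 hours before readout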); conditions: CellTiter-Glo ATP luminescence
[46] = viability loss in pontine glioma line – cell-based, JHH-DIPG-1, MIPE4.0, CellTiter-Glo, qHTS, dose response (AID 1347062; cut-off not given, nearly all actives have AC50 up to about 27 µM); conditions: JHH-DIPG-1 viability, CellTiter-Glo ATP luminescence
[47] = viability loss in pontine glioma line – cell-based, SU-DIPG-IV, MIPE4.0, CellTiter-Glo, qHTS, dose response (AID 1347063; cut-off not given, nearly all actives have AC50 up to about 30 µM;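 also: compound exposure lasted 48 hours before the viability readout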); conditions: CellTiter-Glo ATP luminescence
[48] = growth inhibition of DIPG cells – cell-based, MIPE4.0 library, CellTiter-Glo luminescence, qHTS (AID 1347066; cut-off not given, nearly all actives have AC50 up to about 30 µM;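 also: cells exposed to compound for 48 hours before readout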); conditions: SU-DIPG-VI viability, CellTiter-Glo ATP luminescence
[49] = blockers of cellular phospholipid synthesis – cell-based, LOPAC library, screen 4, primary screen (AID 1347384; call rule not given here); conditions: animal cells, phospholipid biosynthesis inhibition screen; at 10 µM
[50] = biological target: Mitogen-activated protein kinase 7 (Homo sapiens) (UniProt Q13164); assay: Gal4-ERK5 driven luciferase induction – cell-based, HTS, primary screen (AID 1508626;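 active = luciferase signal above three times the same-plate solvent-only control wells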;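 also: luciferase driven by Gal4-ERK5 fusion binding five Gal4 sites before minimal TATA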); conditions: HeLa Gal4-ERK5 transactivation, 18 h, at 5 µM, stronger effect = higher value
[51] = MELAS cybrid survival, CellTiter-Glo 48 h, stronger effect = higher value
[52] = Rieske KO mouse fibroblast survival, CellTiter-Glo 72 h

NAD(+) hydrolase SARM1 (Homo sapiens), sequence (Q6SZW1 whole entry, looked up): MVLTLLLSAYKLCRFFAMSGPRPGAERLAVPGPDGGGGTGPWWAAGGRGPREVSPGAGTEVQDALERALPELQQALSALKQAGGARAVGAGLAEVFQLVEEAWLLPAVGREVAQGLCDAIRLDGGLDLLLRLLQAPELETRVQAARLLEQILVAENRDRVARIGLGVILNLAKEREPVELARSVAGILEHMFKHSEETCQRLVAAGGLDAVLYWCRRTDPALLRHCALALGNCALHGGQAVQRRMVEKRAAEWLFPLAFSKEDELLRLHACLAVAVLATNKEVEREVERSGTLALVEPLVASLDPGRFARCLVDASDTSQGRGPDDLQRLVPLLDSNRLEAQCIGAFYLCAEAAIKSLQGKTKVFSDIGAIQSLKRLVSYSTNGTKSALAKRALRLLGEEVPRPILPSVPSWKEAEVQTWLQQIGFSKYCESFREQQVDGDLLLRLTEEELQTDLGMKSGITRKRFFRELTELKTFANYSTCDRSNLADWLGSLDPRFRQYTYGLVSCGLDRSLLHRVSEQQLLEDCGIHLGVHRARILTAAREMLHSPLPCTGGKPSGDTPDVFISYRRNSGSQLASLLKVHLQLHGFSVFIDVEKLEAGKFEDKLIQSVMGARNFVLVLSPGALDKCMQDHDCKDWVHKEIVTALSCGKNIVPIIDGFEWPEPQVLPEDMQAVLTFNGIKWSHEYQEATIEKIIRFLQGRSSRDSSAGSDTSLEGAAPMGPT
Calcium-activated potassium channel subunit alpha-1 (Homo sapiens) + Leucine-rich repeat-containing protein 26 (Homo sapiens), sequence (Q2I0M4 whole entry, looked up, one chain of several): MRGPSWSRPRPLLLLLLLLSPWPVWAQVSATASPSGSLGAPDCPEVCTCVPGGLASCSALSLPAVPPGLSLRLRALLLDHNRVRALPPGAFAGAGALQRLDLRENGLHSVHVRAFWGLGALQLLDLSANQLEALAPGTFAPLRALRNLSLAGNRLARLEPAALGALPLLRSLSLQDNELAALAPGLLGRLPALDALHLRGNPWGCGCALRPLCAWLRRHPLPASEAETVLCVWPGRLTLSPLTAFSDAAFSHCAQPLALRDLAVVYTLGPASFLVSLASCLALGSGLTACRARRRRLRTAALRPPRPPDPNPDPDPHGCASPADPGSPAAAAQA
Mitogen-activated protein kinase 7 (Homo sapiens), sequence (Q13164 whole entry, looked up, the tested form may be a part): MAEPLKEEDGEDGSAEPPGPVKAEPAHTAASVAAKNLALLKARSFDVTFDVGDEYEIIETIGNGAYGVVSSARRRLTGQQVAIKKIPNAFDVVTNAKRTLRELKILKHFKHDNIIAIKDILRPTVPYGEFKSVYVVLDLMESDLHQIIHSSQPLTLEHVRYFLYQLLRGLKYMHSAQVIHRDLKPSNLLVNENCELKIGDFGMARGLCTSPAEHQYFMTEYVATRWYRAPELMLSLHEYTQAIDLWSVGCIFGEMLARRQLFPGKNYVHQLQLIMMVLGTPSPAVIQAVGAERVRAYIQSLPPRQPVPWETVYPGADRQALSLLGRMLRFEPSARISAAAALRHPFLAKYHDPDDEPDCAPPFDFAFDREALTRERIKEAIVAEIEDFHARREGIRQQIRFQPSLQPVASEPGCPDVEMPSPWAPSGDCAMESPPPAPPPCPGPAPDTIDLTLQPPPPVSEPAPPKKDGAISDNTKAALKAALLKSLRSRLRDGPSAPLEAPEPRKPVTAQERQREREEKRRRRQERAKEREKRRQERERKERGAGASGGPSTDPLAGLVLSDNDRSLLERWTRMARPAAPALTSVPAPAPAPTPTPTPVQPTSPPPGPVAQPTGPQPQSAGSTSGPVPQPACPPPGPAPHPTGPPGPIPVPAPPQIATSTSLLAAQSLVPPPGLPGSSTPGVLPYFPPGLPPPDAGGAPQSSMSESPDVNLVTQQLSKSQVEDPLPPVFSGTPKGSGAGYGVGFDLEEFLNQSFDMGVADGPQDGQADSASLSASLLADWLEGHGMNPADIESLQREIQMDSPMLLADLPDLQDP
ATP-dependent translocase ABCB1 (Homo sapiens), sequence (P08183 whole entry, looked up): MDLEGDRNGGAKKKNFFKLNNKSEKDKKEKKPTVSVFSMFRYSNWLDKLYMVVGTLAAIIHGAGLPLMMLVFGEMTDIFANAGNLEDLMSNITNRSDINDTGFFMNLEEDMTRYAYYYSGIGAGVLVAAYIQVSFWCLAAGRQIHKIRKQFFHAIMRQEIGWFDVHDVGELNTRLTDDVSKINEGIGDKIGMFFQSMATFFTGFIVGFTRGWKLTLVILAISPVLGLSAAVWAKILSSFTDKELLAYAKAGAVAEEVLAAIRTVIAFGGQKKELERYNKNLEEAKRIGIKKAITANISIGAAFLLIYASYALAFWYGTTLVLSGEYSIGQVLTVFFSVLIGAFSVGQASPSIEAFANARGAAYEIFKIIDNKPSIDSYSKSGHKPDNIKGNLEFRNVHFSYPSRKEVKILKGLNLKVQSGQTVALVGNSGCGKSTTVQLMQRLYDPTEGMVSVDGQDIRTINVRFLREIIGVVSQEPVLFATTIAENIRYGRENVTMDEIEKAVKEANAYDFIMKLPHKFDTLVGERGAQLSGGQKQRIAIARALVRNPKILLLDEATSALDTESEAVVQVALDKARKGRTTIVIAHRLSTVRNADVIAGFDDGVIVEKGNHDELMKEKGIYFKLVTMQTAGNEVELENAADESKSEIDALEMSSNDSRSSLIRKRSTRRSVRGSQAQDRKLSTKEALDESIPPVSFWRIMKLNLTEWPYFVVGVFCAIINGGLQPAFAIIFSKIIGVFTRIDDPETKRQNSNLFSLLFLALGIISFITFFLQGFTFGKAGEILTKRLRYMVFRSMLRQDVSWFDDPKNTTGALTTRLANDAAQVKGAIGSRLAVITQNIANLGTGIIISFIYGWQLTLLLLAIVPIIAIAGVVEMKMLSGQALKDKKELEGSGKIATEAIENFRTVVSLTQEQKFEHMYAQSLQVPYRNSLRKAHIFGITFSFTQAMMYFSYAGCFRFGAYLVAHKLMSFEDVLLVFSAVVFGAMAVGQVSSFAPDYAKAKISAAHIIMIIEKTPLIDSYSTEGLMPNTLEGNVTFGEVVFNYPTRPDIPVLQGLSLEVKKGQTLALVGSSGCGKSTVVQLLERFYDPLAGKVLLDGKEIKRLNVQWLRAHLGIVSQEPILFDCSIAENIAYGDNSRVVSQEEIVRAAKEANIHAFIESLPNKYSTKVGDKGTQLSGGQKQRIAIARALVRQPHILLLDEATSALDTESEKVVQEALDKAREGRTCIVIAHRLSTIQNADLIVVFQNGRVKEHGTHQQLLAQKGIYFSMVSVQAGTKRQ
6-phosphogluconate dehydrogenase, decarboxylating (Homo sapiens), sequence (P52209 whole entry, looked up): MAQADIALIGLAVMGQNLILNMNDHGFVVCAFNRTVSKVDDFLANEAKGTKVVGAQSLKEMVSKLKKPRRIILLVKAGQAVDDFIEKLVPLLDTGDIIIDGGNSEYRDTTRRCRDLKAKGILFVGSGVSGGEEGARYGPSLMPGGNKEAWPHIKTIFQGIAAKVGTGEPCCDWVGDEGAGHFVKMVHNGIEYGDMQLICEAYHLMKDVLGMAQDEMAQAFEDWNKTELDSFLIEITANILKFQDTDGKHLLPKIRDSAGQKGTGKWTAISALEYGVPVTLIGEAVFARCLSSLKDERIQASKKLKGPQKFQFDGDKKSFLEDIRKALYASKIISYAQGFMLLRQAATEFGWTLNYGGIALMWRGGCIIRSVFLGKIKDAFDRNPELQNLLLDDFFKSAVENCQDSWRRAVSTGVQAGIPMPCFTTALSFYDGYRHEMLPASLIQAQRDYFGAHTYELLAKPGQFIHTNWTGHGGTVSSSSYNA

C[C@@H](O)[C@H]1C(=O)N2C(C(=O)O)=C(S[C@@H]3CN[C@H](C(=O)N(C)C)C3)[C@H](C)[C@H]12
9770 and 10500: cell count ([17]; measured here: total cells without miR-34 induction)
1% and 0.5%: nuclear beta-catenin stimulation ([8]; stimulation, at 2 µM)
9470 and 9550: cell count ([17]; measured here: total cells with miR-34 induction, stronger effect = lower value)
1.23 and -0.866: z-score [18, 52]
0.61 and 1.16: fold change ([17]; measured here: relative caspase fold change +Dox/-Dox)
inactive: survival [1] 4.17 | parasite load remaining [2] 81% and 101% and 24.6% | fluorescence ratio [3] 1.04 | inhibition [4] 2.77% | inhibition [5] -0.87% | fluorescence ratio [6] 0.99 | z-score [7] -0.132 | nuclear beta-catenin stimulation ([8]; at 10 µM) -1.7% and -0.1% | insulin secretion stimulation [9] 1.9% and 2% | viability decrease [10] -24.1% and -19.8% | tube area decrease [11] -3.2% and 11.7% | GLP1 secretion stimulation [12] -1.2% and -6.2% | inhibition of viability [13] 3.6% and 6.7% | viability decrease (inhibition) [14] 9.5% and 15.1% | viability decrease (inhibition) [15] -2.2% and -3.6% | mean signal [16] 272 | fold change ([17]; stronger effect = lower value, cell number ratio, induced over uninduced) 0.969 and 0.909 | z-score [18, 51] 0.815 and 0.0614 | remaining NAD [19] 10 nM | z-score [20] 1.23 | log fold change Tl+ flux [21] 0.000985 | log fold change Tl+ flux [22] 0.00288 | log fold change Tl+ flux [23] -0.00534 | log fold change Tl+ flux [24] -0.00589 | log fold change Tl+ flux [25] -0.0284 | log fold change Tl+ flux [26] -0.0931 | log fold change Tl+ flux [27] -0.0201 | log fold change Tl+ flux [28] -0.042 | log fold change Tl+ flux [29] 0.0148 | log fold change Tl+ flux [30] -0.00332
74.6% and 72.6% and 92%: viability [2]

O=c1n(CCCN2CCN(c3cccc(Cl)c3)CC2)nc2ccccn12
active: fluorescence slope change [31] 85.5%
-2.89%: inhibition of aggregation [36]
8.41: rescue above control [34]
inactive: period change [40] -0.06 h | survival [1] 27.2 | inhibition [41] 0% | fluorescence ratio (interference) [42] 1 | fluorescence ratio [3] 1.01 | inhibition [4] -6.73% | inhibition [5] -2.41% | fluorescence ratio [6] 0.97 | z-score [7] 0.0689 | nuclear beta-catenin stimulation ([8]; at 10 µM) 4.5% | insulin secretion stimulation [9] -0.1% | viability decrease [10] -48.7% | tube area decrease [11] 4.5% | GLP1 secretion stimulation [12] 0.4% | inhibition of viability [13] 16.6% | viability decrease (inhibition) [14] 9.9% | viability decrease (inhibition) [15] 2.2% | inhibition [43] -5.67% | mean signal [16] 242 | red/green cell ratio (normalised) ([44]; actives lie on both sides, counts scaled to control wells, 1 = unselective) 1.12 | outcome [45] | outcome [46] | outcome [47] | outcome [48] | outcome [49] | z-score [18, 51] 0.0745 | remaining NAD [19] 10 nM | luciferase signal [50] 72 AU | z-score [20] -0.33 and 0.63 | log fold change Tl+ flux [21] 0.0157 | log fold change Tl+ flux [23] 0.035 | log fold change Tl+ flux [25] 0.0319 | log fold change Tl+ flux [26] 0.0186 | log fold change Tl+ flux [27] 0.025 | log fold change Tl+ flux [28] 0.0634
2: inclusion score [38]
1.14: normalised cell number ([44]; measured here: mesenchymal TEM4-18 mCherry cell survival)
1.02: normalised cell number ([44]; measured here: epithelial PC-3E GFP cell survival)
-0.0668: z-score [18, 52]
0.2%: nuclear beta-catenin stimulation ([8]; stimulation, at 2 µM)
1.36: score [33]
1.04: cytochrome c release ratio [35]
1.27: aggregation suppression score [39]
4.27%: glutamate uptake change [37]
17.6%: inhibition [32]
